The values that follow come from PubChem BioAssay (NCI).

The panel holds about 79,000 compounds, 15% with a hit somewhere; the sample as a whole holds those more often. Active and inactive are the calls of the source. Rule as the data show it: active = growth inhibition above about 70%; inactive = the rest.

The nature of one assay: NCI Yeast Anticancer Drug Screen. Data for the sgs1 mgt1 strain (AID 161).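 Also: 0% = growth of cultures given vehicle only.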 As to conditions: S. cerevisiae sgs1 mgt1 strain, at 5.0 µM (retest, dose inferred, filed as 0.5), stronger effect = higher value. In a few lines:
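Yeast cells carrying a defined DNA-repair defect were exposed to test compounds. Growth inhibition was measured relative to vehicle-treated controls.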
Turning to `CCOC(=O)CNC(=O)C1C2c3ccccc3C(c3ccccc32)C1C(=O)O` (stereo not given), the growth inhibition was 0% (inactive).

As to `O=[N+]([O-])c1ccc(NP(=S)(Nc2ccc([N+](=O)[O-])cc2)c2ccccc2)cc1`, the growth inhibition was 6% (inactive).

For `O=P(c1ccccc1)(c1ccccc1)c1ccccc1.[Cl][Sn]([c]1ccccc1)([c]1ccccc1)[c]1ccccc1`, the growth inhibition is 99% (active).

Regarding `CC(C)(C)OOC(=O)/C=C\C(=O)OOC(C)(C)C`, the growth inhibition is 0% (inactive).

For `Cc1cc2c(cc1O)C(C)(C)CCC2(C)C`, the growth inhibition is 1% (inactive).

Regarding `N#CC(C#N)=Cc1ccc(Cl)o1`, the growth inhibition is 2% (inactive).

As to `COc1c(Br)cc(/C=C/[N+](=O)[O-])cc1Br`, the growth inhibition is 98% (active).

With `[O]=[Sb]([OH])([OH])[c]1ccc(NC2OC(CO)C(O)C(O)C2O)cc1` (stereo not given), the growth inhibition is -1% (inactive).

As to `NC(=S)C1=C(N)Oc2c(c(=O)oc3ccccc23)C1c1ccc(Br)cc1` (stereo not given), the growth inhibition is 10% (inactive).

For `COS(=O)(=O)c1ccccc1`, the growth inhibition was -4% (inactive).

On to `O=[N+]([O-])c1cc[n+]([O-])c2ccccc12`, for which the growth inhibition was 99% (active).

For the compound `O=C(c1ccccc1)c1c(CC(O)c2cccnc2)n(C(=O)c2ccccc2)c2ccccc12` (stereo not given), the growth inhibition was 13% (inactive).

As to `Nc1nc2ncnc(N)c2nc1-c1ccc(N(CCCl)CCCl)cc1`, the growth inhibition was -3% (inactive).

As to `O=C1c2ccccc2CCC1Br` (stereo not given), the growth inhibition was -3% (inactive).

For the compound `CC1CCCC[N-]1.CC1CCCC[N-]1.N#C[S-].N#C[S-].[Cd]` (stereo not given), the growth inhibition was 12% (inactive).

For the compound `CCOP(=O)(OCC)/C(C#N)=C/c1ccc(Br)cc1`, the growth inhibition is -18% (inactive).

As to `CN(CCCl)Cc1ccc(OCc2ccccc2)c(OCc2ccccc2)c1`, the growth inhibition is 0% (inactive).

In the case of `O=C(O)c1cccc2cccc(C(=O)O)c12.[Hg]`, the growth inhibition is 100% (active).

Regarding `S=c1[nH]c2ccccc2s1.[Pb]`, the growth inhibition was 0% (inactive).

As to `COc1ccc([As](O[As](c2ccc(OC)cc2)c2ccc(OC)cc2)c2ccc(OC)cc2)cc1`, the growth inhibition was 100% (active).

On to `CC1=C/C(=C2/N=C(N(C)C)SS2)C(C)=N1`, for which the growth inhibition was 31% (inactive).

Take `CN1C2CCC1c1c([nH]c3ccccc13)C2` (stereo not given): the growth inhibition is -7% (inactive).

For `C[CH2][Sn]([Br])([CH2]C)[c]1ccccc1CN(C)C`, the growth inhibition is 9% (inactive).

Consider `O=C(CCl)Nc1ccc(Cl)cc1`, for which the growth inhibition was -2% (inactive).

For the compound `ClC1CCCCC1[Se](Cl)(Cl)C1CCCCC1Cl` (stereo not given), the growth inhibition is 12% (inactive).

Consider `Cc1cc(C(C)(C)c2ccc(O)c(C)c2)ccc1O`, for which the growth inhibition was -6% (inactive).

Regarding `O=[N+]([O-])O.[In]`, the growth inhibition was 6% (inactive).

Turning to `[pH]1p2[pH]p3p1p3[pH]2.c1cc[c]([Ge]([c]2ccccc2)[c]2ccccc2)cc1.c1cc[c]([Ge]([c]2ccccc2)[c]2ccccc2)cc1.c1cc[c]([Ge]([c]2ccccc2)[c]2ccccc2)cc1`, the growth inhibition is 18% (inactive).

With `C1=CC2CCC[N-]C2N1.C1=CC2CCC[N-]C2N1.[I][Pt+2][I]` (stereo not given), the growth inhibition is 10% (inactive).

Turning to `O=[N+]([O-])/C=C/c1cccc(F)c1`, the growth inhibition was 29% (inactive).

For the compound `O=[N+]([O-])c1ccc(CS(=O)(=O)C(Cl)(Cl)Cl)o1`, the growth inhibition is 16% (inactive).

`CC(=O)[O][Hg][c]1ccc(N)[c]([Hg][O]C(C)=O)c1`: the growth inhibition was 99% (active).

With `CNP(=O)(Oc1cc(Cl)c(Cl)cc1Cl)N1CCN(c2ccccc2)CC1` (stereo not given), the growth inhibition was 8% (inactive).

For the compound `Cc1ccc2c(c1)N(CCN(CCCl)CCCl)c1c(ccc3ccccc13)S2`, the growth inhibition is -9% (inactive).

For `CC1(C(=O)O)CCCC2(C)c3cc(O)ccc3CCC12` (stereo not given), the growth inhibition was 2% (inactive).

Take `C#CC(O)(CC)CC`: the growth inhibition was -3% (inactive).

Turning to `CC1CC[N-]C(C)C1.CN(C)C=O.[Cl][Pt][Cl]` (stereo not given), the growth inhibition was 66% (inactive).

Regarding `CN1CCN(c2ccc3nc(-c4ccc5nc(-c6ccc(N(C)CCCl)cc6)[nH]c5c4)[nH]c3c2)CC1`, the growth inhibition is -7% (inactive).

For the compound `CC(=O)NNc1ccccc1`, the growth inhibition is 9% (inactive).

Take `CC(C)[S-].CC(C)[S-].[Pt+2].c1ccc([PH+](c2ccccc2)c2ccccc2)cc1.c1ccc([PH+](c2ccccc2)c2ccccc2)cc1`: the growth inhibition was 2% (inactive).

Staying with this assay, now noted: S. cerevisiae sgs1 mgt1 strain, at 50.0 µM (retest, dose inferred, filed as 5.0), stronger effect = higher value.
With `CCOC(=O)CNC(=O)C1C2c3ccccc3C(c3ccccc32)C1C(=O)O` (stereo not given), the growth inhibition was 39% (inactive).

As to `O=[N+]([O-])c1ccc(NP(=S)(Nc2ccc([N+](=O)[O-])cc2)c2ccccc2)cc1`, the growth inhibition is 89% (active).

With `O=P(c1ccccc1)(c1ccccc1)c1ccccc1.[Cl][Sn]([c]1ccccc1)([c]1ccccc1)[c]1ccccc1`, the growth inhibition is 99% (active).

As for `CC(C)(C)OOC(=O)/C=C\C(=O)OOC(C)(C)C`, the growth inhibition is 0% (inactive).

With `Cc1cc2c(cc1O)C(C)(C)CCC2(C)C`, the growth inhibition was 78% (active).

Turning to `N#CC(C#N)=Cc1ccc(Cl)o1`, the growth inhibition was 24% (inactive).

For `COc1c(Br)cc(/C=C/[N+](=O)[O-])cc1Br`, the growth inhibition was 99% (active).

For `[O]=[Sb]([OH])([OH])[c]1ccc(NC2OC(CO)C(O)C(O)C2O)cc1` (stereo not given), the growth inhibition was -20% (inactive).

On to `NC(=S)C1=C(N)Oc2c(c(=O)oc3ccccc23)C1c1ccc(Br)cc1` (stereo not given), for which the growth inhibition was 76% (active).

In the case of `COS(=O)(=O)c1ccccc1`, the growth inhibition is 4% (inactive).

For the compound `O=[N+]([O-])c1cc[n+]([O-])c2ccccc12`, the growth inhibition was 99% (active).

For `O=C(c1ccccc1)c1c(CC(O)c2cccnc2)n(C(=O)c2ccccc2)c2ccccc12` (stereo not given), the growth inhibition was 97% (active).

Regarding `Nc1nc2ncnc(N)c2nc1-c1ccc(N(CCCl)CCCl)cc1`, the growth inhibition is 54% (inactive).

Regarding `O=C1c2ccccc2CCC1Br` (stereo not given), the growth inhibition is 98% (active).

`CC1CCCC[N-]1.CC1CCCC[N-]1.N#C[S-].N#C[S-].[Cd]` (stereo not given): the growth inhibition is 36% (inactive).

Regarding `CCOP(=O)(OCC)/C(C#N)=C/c1ccc(Br)cc1`, the growth inhibition is 95% (active).

In the case of `CN(CCCl)Cc1ccc(OCc2ccccc2)c(OCc2ccccc2)c1`, the growth inhibition was 99% (active).

Take `O=C(O)c1cccc2cccc(C(=O)O)c12.[Hg]`: the growth inhibition was 99% (active).

Regarding `S=c1[nH]c2ccccc2s1.[Pb]`, the growth inhibition is 8% (inactive).

In the case of `COc1ccc([As](O[As](c2ccc(OC)cc2)c2ccc(OC)cc2)c2ccc(OC)cc2)cc1`, the growth inhibition is 100% (active).

As to `CC1=C/C(=C2/N=C(N(C)C)SS2)C(C)=N1`, the growth inhibition was 88% (active).

Turning to `CN1C2CCC1c1c([nH]c3ccccc13)C2` (stereo not given), the growth inhibition is -10% (inactive).

Consider `C[CH2][Sn]([Br])([CH2]C)[c]1ccccc1CN(C)C`, for which the growth inhibition is 77% (active).

With `O=C(CCl)Nc1ccc(Cl)cc1`, the growth inhibition was 44% (inactive).

As for `ClC1CCCCC1[Se](Cl)(Cl)C1CCCCC1Cl` (stereo not given), the growth inhibition was 99% (active).

On to `Cc1cc(C(C)(C)c2ccc(O)c(C)c2)ccc1O`, for which the growth inhibition is 98% (active).

Turning to `O=[N+]([O-])O.[In]`, the growth inhibition was 43% (inactive).

As to `[pH]1p2[pH]p3p1p3[pH]2.c1cc[c]([Ge]([c]2ccccc2)[c]2ccccc2)cc1.c1cc[c]([Ge]([c]2ccccc2)[c]2ccccc2)cc1.c1cc[c]([Ge]([c]2ccccc2)[c]2ccccc2)cc1`, the growth inhibition is 78% (active).

As to `C1=CC2CCC[N-]C2N1.C1=CC2CCC[N-]C2N1.[I][Pt+2][I]` (stereo not given), the growth inhibition is 99% (active).

With `O=[N+]([O-])/C=C/c1cccc(F)c1`, the growth inhibition is 99% (active).

For the compound `O=[N+]([O-])c1ccc(CS(=O)(=O)C(Cl)(Cl)Cl)o1`, the growth inhibition was 99% (active).

For the compound `CC(=O)[O][Hg][c]1ccc(N)[c]([Hg][O]C(C)=O)c1`, the growth inhibition is 99% (active).

For the compound `CNP(=O)(Oc1cc(Cl)c(Cl)cc1Cl)N1CCN(c2ccccc2)CC1` (stereo not given), the growth inhibition was 72% (active).

Turning to `Cc1ccc2c(c1)N(CCN(CCCl)CCCl)c1c(ccc3ccccc13)S2`, the growth inhibition is 84% (active).

For the compound `CC1(C(=O)O)CCCC2(C)c3cc(O)ccc3CCC12` (stereo not given), the growth inhibition is 88% (active).

Turning to `C#CC(O)(CC)CC`, the growth inhibition is -2% (inactive).

`CC1CC[N-]C(C)C1.CN(C)C=O.[Cl][Pt][Cl]` (stereo not given): the growth inhibition is 100% (active).

For the compound `CN1CCN(c2ccc3nc(-c4ccc5nc(-c6ccc(N(C)CCCl)cc6)[nH]c5c4)[nH]c3c2)CC1`, the growth inhibition was 99% (active).

For `CC(=O)NNc1ccccc1`, the growth inhibition is 53% (inactive).

On to `CC(C)[S-].CC(C)[S-].[Pt+2].c1ccc([PH+](c2ccccc2)c2ccccc2)cc1.c1ccc([PH+](c2ccccc2)c2ccccc2)cc1`, for which the growth inhibition was 98% (active).
